Experimental data taken from the supplement of paper PMC6555819.

Tests used:
Assay in all cases: PBM binding z-score (relative to random genomic background probes); higher = stronger binding; sequences stand for … in GC…GCGATTGACAGCGTAGAATGAAGG
[1] = system: RARb homodimer (NR concentration 270 nM)
Method in brief: (§1)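 Custom Agilent 4×180K protein-binding microarrays carried double-stranded probes. Their 34-nt variable regions held direct-repeat seeds, single-nucleotide variants, half-site ablations and random human genomic background sequences. Arrays were incubated 1 h with ligand-free nuclear receptor dimers in PBS pH 7.4, 2% milk, 0.02% Triton X-100, 1 mM DTT, 0.2 mg/mL BSA and 0.4 mg/ml salmon testes DNA. Antibodies against each partner (one per run) detected binding, and scanned fluorescence was regression-normalized. Binding z-scores use random background probes as reference.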

[2] = system: RARg:RXRa (NR concentration 270 nM, RXRa partner concentration 90 nM)
Method in brief: as §1

[3] = system: RARg homodimer (NR concentration 270 nM)
Method in brief: as §1

[4] = system: RXRa DBDmut IVT, anti-RXR (DBD mutation: RXRa K156A/R161A, NR concentration 90 nM)
Method in brief: as §1

[5] = system: RXRa homodimer (NR concentration 180 nM)
Method in brief: as §1

[6] = system: THRa:RXRa (NR concentration 90 nM, RXRa partner concentration 90 nM)
Method in brief: as §1

[7] = system: THRa homodimer (NR concentration 90 nM)
Method in brief: as §1

[8] = system: VDR:RXRa (NR concentration 270 nM, RXRa partner concentration 90 nM)
Method in brief: as §1

[9] = system: VDR homodimer (NR concentration 270 nM)
Method in brief: as §1

Sequence	PBM binding z-score [1]	PBM binding z-score [2]	PBM binding z-score [3]	PBM binding z-score [4]	PBM binding z-score [5]	PBM binding z-score [6]	PBM binding z-score [7]	PBM binding z-score [8]	PBM binding z-score [9]
CCTACTGGGCCATTCAGAGGTCATTGAACATATG	4.05	4.74	3.46	1.03	4.17	3.33	1.65	4.16	4.01
CAAATTAGGTCACAGAGGTCAAAGTCCGTGCGTA	5.59	7.24	7.81	3.72	7.43	4.73	3.68	8.12	6.37
CGAACTTGGTCAGAACAGGACAGTGAAGGATGAT	0.311	0.432	0.829	-0.105	0.172	1.09	-0.102	-0.145	-0.116
AGTCAAACTTCACTAGGTAACGTAAGATTCAGCT	-0.374	0.121	0.346	0.238	-0.0168	0.342	0.203	-0.0334	-0.395
CCGACTGGGGCATAAGGTTACCAGAAGCCAGCCC	1.99	1.86	1.08	-0.501	1.26	2.28	1.23	0.214	-0.301
ATCGTAAGGTCGACGAGGTGAGTATACACCGTTT	2.31	3.18	3.23	1.37	3.01	3.89	2.39	4.52	1.63
ACTATTAGTTGAATTAGGGCAACCGATACGACGC	0.778	0.551	0.997	0.675	0.283	1.54	0.513	0.274	0.497
TCATATAGGTAAATGCTAGGTGAAGGTCCGATCT	0.576	0.474	0.349	1.34	0.65	1.43	0.583	0.873	0.324
TCATATAGGTTAACAGGTGAAAGTCCGTAAGTTA	1.85	2.13	1.57	1.53	2.09	1.39	0.525	2.04	0.443
CAAACTAGGTCACGAAAGGCCAAAGTCGAATGAC	4.29	5.29	5.81	2.01	3.94	4.33	1.52	4.15	1
TCTATTTGTTGATTAGGGCAACCGAAACAGCGGA	0.77	0.864	0.859	1.28	0.492	0.89	0.561	0.823	0.505
CCTACTGGGCCAAGTTCATTGATCAGTCAAAGCA	1.71	1.45	1.09	2.37	0.409	0.994	0.294	2.89	4.4
CGTCGAAGTTCAACTAAGGTAACGTAAAGCACGC	2.89	3.53	3.67	3.86	2.69	4.97	2.11	3.43	2.88
CCTTACGGGTCACCAGGTTATAGCACGACGAGCG	3.75	5.68	5.33	0.805	6.06	3.45	0.878	4.64	1.09
TCGAGTAGGTTAGGGGCATCCAGAATGGCGTCGA	1.01	0.269	0.268	0.271	0.71	1.05	0.256	0.536	0.462
TTACCAAGGTGTGCTGAGGTCGTTGATCCAACTC	1.18	0.184	-0.154	0.555	0.725	3.24	1.77	2.39	2.39
TTACCAAGGTGAAGGTCGTTCATCCCTCTGTAGA	2.21	1.63	1.5	0.548	1.75	2.62	1.08	1.74	1.1
ATATGTAGGTTATCGGATCATTCAGTTTGCGCAT	0.853	0.837	0.866	0.702	1.12	0.794	0.624	1.58	0.764
AGAACGAGGGCAATGAGTTGATAGCACGGGTGGC	0.844	0.952	1.54	1.78	0.91	0.824	-0.00899	4.96	2.26
CCGCGTAGGTTATGGGGCATTCAGGCAACGGTGA	1.05	0.489	0.397	-0.64	0.576	0.529	0.176	-0.207	-0.154
CGAACTAGGTCAGAACAGGACGGTGAAGGATGAT	1.69	2.3	3.17	0.53	1.14	2.43	-0.175	0.0677	-0.257
GCATACAGGTAATACAAGGTGAAAGTCCGATTGT	1.04	0.773	0.617	0.25	0.894	4.17	1.16	0.492	0.161
CCTACTGGGCCATCAGGTTATTGATATCAACGTT	0.464	0.256	0.522	-0.157	0.0138	0.797	0.712	0.0822	-0.275
TCGAGTAGGCTACCAATGGGGCATTCAGCTTTCT	-0.245	-0.505	-0.706	-0.0858	-0.356	-0.828	-0.931	-0.442	-0.898
GCTGCTAGGTCAACTGATGGTCAGATAAAGCTCG	3.52	5.33	5.41	1.79	3.01	2.9	1.07	1.82	0.346
AGTCAAAGTTAAGGACGAGGTAACGTAAAGCACG	0.455	0.647	0.899	-0.752	0.474	3.19	2.65	-0.131	-0.263
GCTGCTAGGTCAGGTTGGTCAGTTAACGGGTACG	2.75	2.59	3.38	0.795	1.02	2.03	1.2	1.02	0.71

Sequence	PBM binding z-score [1]	PBM binding z-score [2]	PBM binding z-score [3]	PBM binding z-score [4]	PBM binding z-score [5]	PBM binding z-score [6]	PBM binding z-score [7]	PBM binding z-score [8]	PBM binding z-score [9]
ATCGGAAGGTCGACGAGGTGAGTATACACCGTTT	1.95	2.32	2.65	0.311	2.37	3.04	0.579	3.87	0.813
CATACAGGATCAGCTAGGCCAGAGTAGGGACGGC	-0.0161	-0.112	0.213	-0.652	-0.0715	-0.122	0.03	-0.514	0.0286
AATCAAAGTTCAGGACGAGGTAACGTAAAGCACG	3.22	4.66	4.55	2.68	2.92	3.92	1.58	3	2.06
ACTATTAGTTGGCTTAGGGCAACCGATACGACGC	0.69	0.504	0.733	0.512	0.326	0.788	0.529	0.158	0.021
ATCTCTAGGTAAAGATAGTTCAGTGACTGCAAAT	1.33	0.534	0.542	0.648	-0.00287	0.905	0.426	1.05	0.571
TCTTGTAGATCAATAGAGGTTTAGAAAGTGCGCT	-0.294	-0.0286	-0.308	0.603	0.0167	0.294	-0.767	0.618	0.0472
CGTAAAAGTTCAAGGTAACGTAACAGAAAGCAGC	3.55	4.73	5.27	4.27	3.81	2.92	1.17	3.38	2.67
ATCTCTAGGTAACAAGTTCCGTGAAAGAGAGGAC	0.549	0.357	0.586	-0.202	0.164	0.983	0.899	0.0818	0.475
TCTTGTAGAACAACAGGAGGTTAAGAAAGATCGA	0.958	0.377	0.286	0.511	0.875	0.726	-0.422	0.492	-0.182
ATATGTAGGTTACATCCGGGTCATTCACGCTATG	2.82	4	2.31	1.39	3.38	3.86	2.6	4.35	3.12
GATACAGGGTCTAGGCCAGAGTACGCGTATTGAT	-0.143	0.0579	0.175	-0.382	-0.304	-0.508	-0.824	-0.508	0.154
AGTCAAAGTTCTCTAGGTAACGTAAGATTCAGCT	0.137	0.139	0.523	0.597	0.0862	0.903	0.459	-0.0211	0.273
CTCGAAAGGTAGGTTGAGGTGAGTATACGGATAA	0.59	0.129	0.396	-0.171	0.223	3.9	1.24	–	0.0952
ACTATTAATTGACTTAGGGCAACCGATACGACGC	1	0.766	0.814	0.828	0.409	0.884	1.15	–	1.24
TCTCGGAGGACACGAAAGCTCAGAGCTCGACATC	0.352	0.462	1.19	0.558	-0.227	1.23	0.151	–	-0.801
CTCGGAAGGTCGGTTGAGGTGAGTATACGGATAA	1.62	1.28	1.86	0.318	0.83	4.59	1.32	–	0.205
TCTCGGAGGCCACGAAGGTCAGAGCTTTCCAGAG	3.74	3.08	3.36	0.442	1.88	2.12	-0.105	–	0.706
ACTATCAGGCCAAGTTTGGGTCACTCAAACAAAG	2.56	2.71	2.11	0.348	0.935	2.93	1.81	–	0.829
TCATATAGGTAAATGCTAGGTGAAAGACCGATCT	0.314	0.683	0.454	1.44	1.15	1.32	0.328	–	0.112
TCTTGTAGATCAACAGGAGGGTAAGAAAGATCGA	-0.229	0.172	0.108	0.172	0.0944	-0.144	-1.1	–	-0.319
CTACCAAGTTGAACAAGGTCGTTGATTACTATTC	1.75	0.927	0.929	2.12	1.15	2.77	1.57	–	3.58
TCTTGGAGATCAATAGAGGTTAAGAAAGTGCGCT	1.39	0.878	0.376	0.544	1.5	3.19	-0.339	–	0.159
ACGGACAGGTGATGAAGGTAACTCAGGCTATCAT	0.711	0.496	0.813	0.19	0.31	1.02	0.438	–	0.327
TCTCGCAGGACACGAAGGTCAGAGCTTTCCAGAG	3.18	2.44	2.34	0.886	1.96	2.4	0.377	–	0.357
GCTTACGGCTCAAAGGTTATAGCATGAATAGAAT	1.05	1.29	0.586	0.213	1.93	1.21	-0.314	–	-0.204
ACTAGTTGGTCTGCTGAGGTCACACACAATTCGG	3.79	3.33	2.94	1.37	3.45	4.32	5.25	–	3.1
